GALC G270D up = galactocerebrosidase G270D activity enhancement, cell-based | AID 1159614 | 145M-Twi-hGALC-G270D cells (Twitcher mouse brain line with human GALC G270D), HMU-beta-Gal fluorescence, 48 h | P54803 | 45,000 compounds, 0.1% hits | Potency, µM (doses to about 57.5 µM), actives largely listed as activators; note: 0% is about no effect; nearly all actives have a fitted effect of over 65% in size
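Fluorogenic HMU-b-Gal hydrolysis (0.1 mM final, pH 5.2 citrate-phosphate with 1 mg/mL sodium taurocholate; carbonate stop buffer) measures mutant GALC activity after compound treatment of live 145M-Twi Twitcher brain cells stably carrying human GALC-G270D, with wild-type GALC line alongside; activation sought.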
NTMT1 inh = blocks human N-terminal methyltransferase 1 activity. Q9BV86. NTMT1 MTase-Glo SAH luminescence, purified enzyme. Potency, µM (highest dose often 114 µM), without a hit: at the top dose activity change, negative = inhibition, hits mostly inhibitors. 59,000 compounds, 2.5% hits. AID 1645870;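 note: plate controls were DMSO vehicle for no effect and no enzyme for full effect; nearly all actives have a fitted effect of over 65% in size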
Target sequence (Q9BV86 whole entry, looked up): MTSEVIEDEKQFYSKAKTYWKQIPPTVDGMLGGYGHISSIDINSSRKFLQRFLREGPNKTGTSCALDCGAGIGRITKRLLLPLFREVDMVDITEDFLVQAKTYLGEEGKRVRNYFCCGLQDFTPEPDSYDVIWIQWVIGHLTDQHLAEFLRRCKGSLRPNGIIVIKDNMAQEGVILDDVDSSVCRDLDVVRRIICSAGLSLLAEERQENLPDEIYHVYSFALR
HTT prom inh = inhibitors of huntingtin promoter activity; 48,000 compounds, 0.93% hits; Potency, µM (titrated, usually from 57.5 µM), without a hit: at the highest dose activity change, negative = inhibition, most hits filed as inhibitors; AID 1508623; HEK293 HTT promoter firefly luciferase reporter, 24 h; note: nearly all actives have a fitted effect of over 50% in size
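Firefly luciferase signal from promoter-reporter HEK293 cells was scaled between vehicle (0%) and zero RLU (-100%). Compounds were tested at final concentrations of up to 57.5 uM over 24 h at 37 degrees C. PTC124 at 50 uM final served as control inhibitor.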
HTT-AS promoter = HTT-AS promoter activation; HEK293 HTT-AS promoter firefly luciferase reporter, 24 h; response scale: percent change from vehicle, -100% = no light; Potency, µM (series often up to 57.5 µM), for the others: at the highest dose activity change, positive = activation, hits mostly activators; 48,000 compounds, 0.24% hits; note: nearly all actives have a fitted effect of over 55% in size
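HEK293 cells carrying firefly luciferase reporters were seeded at 2,500 per well in Opti-MEM and cultured for 24 h. They were then treated with compounds at up to 57.5 uM final for 24 h at 37 degrees C before Dual-Glo luminescence readout.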
Active calls of the source: *; i = inactive; ? = inconclusive; nt = no result given; ! = not confirmed by another sample; [ ] = dose if it differs, or a comment. This is a sample that favours compounds with a hit; in the whole collection about 2.7% have one here. Calls come from the whole dose curve; as a rule, active = well fitted curve in the direction sought with a large enough effect; inconclusive = small, poorly fitted or top-dose-only effect, or another doubt; inactive = no such curve, though single readings can be large; an effect the other way counts as inactive or inconclusive. Potency is the fitted concentration of half-maximal effect.

SMILES | GALC G270D up | NTMT1 inh | HTT prom inh | HTT-AS promoter
Cc1ccccc1OCC(=O)Nc1ccccc1C(=O)OCc1cc(=O)n2c(C)csc2n1 | i | 2% | 2.2µM* | -47%
CC(C)C[C@H](CO)Nc1nc(S[C@@H](C)c2ccccc2)nc2nc(N)sc12 | nt | 3%[57.5 µM] | nt | nt
C=C[C@H]1C(O[C@@H]2O[C@H](CO)[C@@H](O)[C@H](O)[C@H]2O)OC=C2C(=O)N3CCc4c([nH]c5ccccc45)[C@H]3C[C@H]21 (stereo partly specified) | nt | 3%[29.8 µM] | nt | nt
CCC1CCCCN1CCCNC(=O)c1cc2c(Cl)nc3ccc(C)cc3c2s1 (stereo unspecified) | i | 28µM* | -24% | -29%
Nc1cc(C(F)(F)F)ccc1S | i | 8.9µM* | -3% | -7%
Cc1ccc(Cl)cc1NC(=O)COC(=O)CC(C)(C)CC1=NS(=O)(=O)c2ccccc2N1 | i | -16% | ? | -35%
Cc1[nH]c(C=C2C(=O)Nc3ccc(S(=O)(=O)Cc4c(Cl)cccc4Cl)cc32)c(C)c1C(=O)N1CCC[C@H]1CN1CCCC1 | nt | 6.8µM* | -2% | -4%
COc1ccc(Br)cc1C(=O)Nc1nc2ccc(F)cc2s1 | i | -1% | 100% | 1.8µM*
CCOC(=O)C1CCN(C(=O)c2ccc3c(c2)sc2nc(-c4ccc(C)cc4)cn23)CC1 | i | 1% | 13% | 3%
CSCC[C@H](NC(=O)[C@H](CCSC)NC(=O)CNC(=O)[C@H](Cc1ccc(O)cc1)NC(=O)[C@H](Cc1ccccc1)NC(=O)[C@H](CCCN=C(N)N)NC(=O)[C@H](CC(=O)O)NC(=O)[C@@H]1CCCN1C(=O)[C@H](CC(=O)O)NC(=O)[C@@H]1CCCN1C(=O)[C@@H]1CCCN1C(=O)[C@@H](N)CC(=O)O)C(N)=O | nt | 10%[12.6 µM] | nt | nt
COc1cc(=C2C=c3ccccc3=N2)[nH]/c1=C/c1[nH]c(C)cc1C | nt | 40µM* | nt | nt
COc1ccc(CCNC(=O)C2CC(=O)N(CCc3ccccc3)C2)cc1OC (stereo unspecified) | i | 11% | -13% | -3%
O=C(Nc1ncc(Cc2ccc(C(F)(F)F)cc2)s1)c1cn(-c2ccccc2)cn1 | nt | 17% | nt | nt
Cc1cccc(NC(=O)CCCn2c(C)c3cnn(-c4ccccc4)c(=O)c3c2C)c1C | i | 10% | -17% | -15%
Cc1ccc(C)c(-c2[nH]c3c(c2-c2c(-n4cccc4)n(C)c(=O)[nH]c2=O)c(=O)[nH]c(=O)n3C)c1 | i | 89µM* | -10% | -5%
Cn1c(NCc2ccccc2F)nc2ccccc21 | i | ? | 70% | 5µM*
COC(=O)CC(C)(O)CC(=O)OCc1ccc(O[C@@H]2O[C@H](CO)[C@@H](O)[C@H](O)[C@H]2O)cc1 (stereo partly specified) | nt | 19%[29.8 µM] | nt | nt
CCOC(=O)c1cccc(NS(=O)(=O)c2ccc(-c3coc(C)n3)cc2)c1 | i | -2% | -21% | -12%
Cc1ccc2nc(-c3ccc(Cl)s3)c(Nc3ccc4c(c3)OCCO4)n2c1 | i | ? | 41% | 4.5µM*
Cc1ccc(S(=O)(=O)N2CCCC2C(=O)Nc2ccc(Br)cc2)cc1 (stereo unspecified) | i | -17% | 32µM* | -50%
COc1cccc(NC(=O)CSc2nnc(-c3cccs3)o2)c1 | i | -13% | 71% | ?
CCN(CC)CCNC(=O)c1c(C)[nH]c(/C=C2\C(=O)Nc3ccc(F)cc32)c1C | i | 35µM* | ? | -24%
CCC(C)/C=C(C)/C=C/C1=CC2=C(Cl)C(=O)C(C)(OC(C)=O)C(=O)C2=CN1C(CCCN=C(N)N)C(=O)O (stereo unspecified) | nt | -3%[29.8 µM] | nt | nt
C=C(C)Cn1c(SCC(=O)c2cccs2)nc2sc3c(c2c1=O)CCCC3 | nt | -4%[57.5 µM] | nt | nt
O=C(CCNC(=O)c1ccc(OC(F)(F)F)cc1)N[C@@H]1CCCc2ccccc21 | nt | 9% | nt | nt
SMILES | GALC G270D up | NTMT1 inh | HTT prom inh | HTT-AS promoter
COc1ccc(NC(=O)c2cnc(N3CCOCC3)c3ccccc23)cc1OC | i | 1% | -26% | -25%
Oc1cc(-c2nc(-c3ccccc3)[nH]c2-c2ccncc2)ccc1Cl | nt | 16%[57.5 µM] | ? | -25%
COc1cc(O)c(C(CC(=O)N2CCCC(C(C)C)C2)c2ccc3c(c2)OCO3)c(OC)c1 (stereo unspecified) | nt | 12%[228 µM] | nt | nt
COc1cccc(/C=C/c2nc(C#N)c(N3CCC(C(N)=O)CC3)o2)c1 | 25µM* | -3% | -1% | -11%
CCOC(=O)c1ccc(O)c(O)c1 | i | ? | 7% | 11%
COc1ccc(C2Nc3ccccc3C(=O)N2Cc2cccnc2)cc1COc1c(C)cc(NC(C)=O)cc1C (stereo unspecified) | nt | 10% | nt | nt
Cc1cc(C)cc(Nc2cc(C)nc3nncn23)c1 | i | -2% | 10% | -4%
CC[C@@H](Oc1cccc(CN(CCCOc2ccc(OC)cc2)c2nc3ccccc3o2)c1)C(=O)O | nt | 5% | nt | nt
Nc1ccc2nc(-c3ccc(O)cc3)sc2c1 | i | 32µM* | 86% | ?
COc1cc(OC)cc(-c2ccc3ncc4ccc(=O)n(-c5ccc(N6CCNCC6)c(C(F)(F)F)c5)c4c3c2)c1 | nt | 43µM* | ? | -34%
Nc1n[n+]([O-])c2ccccc2[n+]1[O-] | nt | 15% | nt | nt
CC(=O)OC1CC(C)C2(CCC3(CC(=O)OC3O)O2)C2(C)CCCC(C)(C)C12 (stereo unspecified) | nt | -19%[29.8 µM] | nt | nt
CN(CCOc1ccc(C[C@H](Nc2ccccc2C(=O)c2ccccc2)C(=O)O)cc1)c1ccccn1 | nt | 79µM*! | nt | nt
CCOC(=O)c1cnc2ccc(-c3cncc(NS(=O)(=O)c4ccccc4)c3)cn12 | nt | 28µM* | nt | nt
CCc1cnc2c(c1SC(C(C)=O)C(=O)N(C)C)c(=O)n(C)c(=O)n2C (stereo unspecified) | i | 25µM* | -8% | -6%
COc1ccc(COC(=O)c2[nH]c3c(c2C)C(=O)CC(c2ccc(OC)c(OC)c2)C3)cc1 (stereo unspecified) | i | 1% | 10µM* | -74%
O=c1oc2cc(O)ccc2cc1-c1nnc(Nc2ccccc2F)s1 | i | 50µM* | 96% | ?
COc1ccc(-c2cc(-c3ccccc3)nc(SCC(=O)Nc3ccccc3F)c2C#N)cc1 | i | -5% | -6% | -3%
CCOC(=O)c1cnc2ccc(Cl)cc2c1Nc1ccc(N2CCOCC2)cc1 | i | 1% | -32% | -38%
CC(C)c1c(C(=O)Nc2ccccc2)c(-c2ccccc2)c(-c2ccc(F)cc2)n1CC[C@H](O)C[C@@H](O)CC(=O)O | nt | 29%[57.5 µM] | 6% | -13%
COc1cccc(C(=O)Nc2nc3c(s2)CCCC3)c1 | i | 40µM* | 15% | ?
FC(F)(F)c1cccc(CSc2nc3ncc(Br)cc3[nH]2)c1 | nt | -4% | nt | nt
O=C(NOCCO)c1ccc2cncn2c1Nc1ccc(I)cc1F | nt | -10% | nt | nt
